Test results as given in PubChem BioAssay AID588342 (National Center for Advancing Translational Sciences (NCATS), 2011).
In all, about 360,000 compounds went through this assay and about 25,000 (6.9%) were called active. Entries that show only a call come without a potency. Inconclusive results (about 9%) are left out. The call rests on the fitted dose curve; in most records, active means well fitted inhibition curve with a large enough effect; inconclusive means small, poorly fitted or top-dose-only effect; inactive means flat fitted curve, though single readings scatter. This excerpt belongs to a sample that is enriched for actives.

Target: Luciferin 4-monooxygenase (Photinus pyralis) (UniProt P08659)
Sequence (P08659 whole entry, looked up): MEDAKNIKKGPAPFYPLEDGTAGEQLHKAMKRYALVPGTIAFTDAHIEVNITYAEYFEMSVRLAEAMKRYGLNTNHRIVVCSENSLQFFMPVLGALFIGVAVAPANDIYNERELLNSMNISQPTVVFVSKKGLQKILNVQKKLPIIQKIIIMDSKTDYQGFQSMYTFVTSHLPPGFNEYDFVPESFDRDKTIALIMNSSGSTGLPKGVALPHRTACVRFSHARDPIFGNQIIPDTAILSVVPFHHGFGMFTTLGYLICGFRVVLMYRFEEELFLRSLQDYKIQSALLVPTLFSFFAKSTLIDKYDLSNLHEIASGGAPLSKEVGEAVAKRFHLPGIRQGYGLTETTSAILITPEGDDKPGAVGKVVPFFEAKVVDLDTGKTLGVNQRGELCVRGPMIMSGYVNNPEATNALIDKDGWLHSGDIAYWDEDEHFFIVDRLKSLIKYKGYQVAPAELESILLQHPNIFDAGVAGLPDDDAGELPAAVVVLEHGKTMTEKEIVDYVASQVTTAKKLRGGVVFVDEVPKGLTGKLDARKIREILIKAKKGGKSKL
Experiment: qHTS profiling assay for firefly luciferase inhibitor/activator using purifed enzyme and Km concentrations of substrates (counterscreen for miR-21 project); further: nearly all actives have a fitted effect of over 55% in size
Settings: purified FLuc, luminescence inhibition; series mostly up to 57.5 µM
Excerpt: MLPCN Grant: 1 R21 NS059478-01 (miR-21 grant) Assay Provider: NCGC NCGC Assay Overview: Firefly (Photinus pyralis) luciferase is one of the most commonly used transcriptional reporters for a number of reasons. It is considered one of the more dynamically responsive reporters -that is, responsive to changes in reporter transcription - as it requires no post-translational modifications and is enzymatically active directly after protein synthesis (Wood, 1998). Additionally, the half-life of the luciferase protein is short relative to other reporter-gene products (Wood, 1995). Whereas reporters with long half-lives potentially allow for increased signal due to accumulation of reporter-gene product, once accumulated in the cell, dynamic changes in reporter-gene expression may be difficult to detect(Fan and Wood, 2007; Almond et al., 2004). It has been shown that wild-type P. pyralis luciferase has a half-life of approximately […] hours in mammalian cells (Thompson et al., 1991). Firefly luciferase reporter-gene assays are also generally considered one of the most sensitive assay types (Wood, 1995; Wood, 1998). Although light produced in a bioluminescence reaction is of lower intensity than that produced during fluorescence emission, this is offset by little to no background light inherent to luminescent assays. Thus the luciferase reporter can be expressed at much lower levels than fluorescent proteins while still providing robust signal. # However, it was initially observed, in 1991, by Thompson et al., that compounds that resemble the substrates of firefly luciferase (FLuc) can act as competitive inhibitors of the enzyme, and that these compounds, upon interaction with luciferase in the cell, can actually stabilize the protein and increase its half-life. Accumulated intracellular FLuc protein can be measured as an increase in luminescence signal, upon addition of detection reagents (which contain high concentrations of FLuc substrates) commonly used in high-throughput screening. In cell-based reporter gene assays that use FLuc as the reporter gene to quantitate the potential influence of a given compound against the target biology, this apparent increase in luminescence can mistakenly be interpreted as identification of a compound that is active against the target of interest. This is the case for the miR-21 FLuc reporter gene assay used to identify inhibitors of the miR-21 pathway (PubChem AID 2289) - compounds of interest will inhibit miR-21 biogenesis/expression or activity, and are identified by causing an increase in luminescence, due to increased FLuc translation. However, FLuc inhibitory compounds that stabilize the FLuc protein will give an identical read-out, making it difficult to distinguish compounds that are active against the target from those active against FLuc. Previous profiling work to determine the prevalence of compounds that affect FLuc enzymatic activity (PubChem AID 411) identified that ~3% of the MLSMR library (then at ~72K) inhibited FLuc. […] Since the MLSMR had grown to ~350K compounds, and since it was expected that a significant percentage of compounds found active in the miR-21 FLuc assay would be FLuc inhibitors, the library was screened for activity against FLuc using a biochemical assay of purified FLuc and KM concentrations of FLuc substrates (D-luciferin and ATP).
NCGC Assay Protocol Summary: Reagents: 50mM Tris acetate, pH 7.5; 10mM Mg acetate; 10uM D-luciferin (Sigma #L9504); 10uM ATP; 0.01% Tween-20; 0.05% BSA; 10nM P. pyralis luciferase (Sigma #L9506) Control compounds used were two known firefly luciferase inhibitors (compounds (2) and (5) in Auld et al., 2010), and DMSO. […]

Compound	Potency
CN(C)CCCNC(=S)N1CCN(c2nc(-c3ccccc3)cs2)CC1	inactive
CCc1ccc(NC(=O)CCNS(=O)(=O)c2cccs2)cc1	inactive
Cc1ccc(C)c(OCC(=O)Nc2sc3c(c2C#N)CCCC3)c1C	inactive
CCCc1cc(C(=O)N2CCCC(CO)(CCCc3ccccc3)C2)n(C)n1 (centres undefined)	inactive
Cc1ccc(-c2cc(C(F)(F)F)c(C#N)c(SCC(=O)Nc3ccccc3)n2)cc1	inactive
CCc1cc(=O)oc2c(C)c(OCC(=O)NCCN3CCOCC3)ccc12	inactive
Cc1sc(C2C(C#N)=C(N)N(c3cccc(Cl)c3)C3=C2C(=O)CCC3)cc1CN1CCOCC1 (centres undefined)	inactive
O=C(Cn1c(=O)n(-c2ccc(F)cc2)c(=O)c2sccc21)Nc1cccc(C(F)(F)F)c1	inactive
CCS(=O)(=O)N1CCC(n2c(C)nc3cccnc32)CC1	inactive
Cc1ccc(NC(=O)CCC(=O)N/N=C/c2ccco2)c(C)c1	inactive
CCCNS(=O)(=O)c1ccc(CCC(=O)NCc2cccnc2)cc1	inactive
COc1cc(OC)cc(C(=O)OCC(=O)Nc2sccc2C(N)=O)c1	15.1 µM (active)
Cc1c(NC(=O)c2cccnc2)c(=O)n(-c2ccccc2)n1C	inactive
CS(=O)(=O)Nc1cccc(-c2cn3ccccc3n2)c1	23.9 µM (active)
CCN(C(=O)CSc1ncnc2sccc12)c1c(N)n(Cc2ccccc2)c(=O)[nH]c1=O	inactive
O=C(CSc1nc2ccccc2[nH]1)c1cccs1	6.75 µM (active)
Cc1ccc(S(=O)(=O)n2nc(C)c(S(=O)(=O)N3CCCCCC3)c2C)cc1	inactive
O=S(=O)(c1ccc(Br)c2ccccc12)N1CCOCC1	inactive
O=C(c1cccc([N+](=O)[O-])c1)N1CCN(Cc2ccccc2)CC1	inactive
Cn1c(=O)[nH]c(=O)c2c1nc(NCCc1ccccc1)n2Cc1ccc(F)cc1	inactive
CCOC(=O)COc1cc(O)c2c(=O)cc(-c3ccccc3)oc2c1	inactive
COc1ccccc1C(=O)NC(CCSC)C(=O)N1CCN(C(C)=O)CC1 (centres undefined)	inactive
Cc1cccc(NC(=O)c2sc3nc(N4CCOCC4)c4c(c3c2N)CCCC4)c1	inactive

Compound	Potency
CC(=O)NC(=S)Nc1ccc(NC(=O)c2cccnc2)cc1	inactive
Cn1c(C(=O)Nc2cccc(C(F)(F)F)c2)cc2c(=O)n3ccccc3nc21	inactive
COc1ccc(NC(=O)CN(C)C(=O)Cc2coc3cc(C)c(C)cc23)cc1	inactive
COc1ccc2c(c1OC)C(=O)N(c1ccc(O)cc1)C2	15.1 µM (active)
CCS(=O)(=O)c1nc(S(=O)(=O)c2ccc(C)cc2)c(NCc2ccc(Cl)cc2)s1	inactive
O=C(Nc1ccccc1)C1CCN(C(=O)c2ccc(Br)cc2)CC1	inactive
CC(C(=O)O)n1cnc2sc3c(c2c1=O)CCCC3 (centres undefined)	inactive
CC(=O)C1=C(C)NC(=O)NC1c1cc(Br)ccc1OCC#N (centres undefined)	inactive
O=C(Cc1ccccc1)Nc1cccc(C(=O)N/N=C/c2ccco2)c1	inactive
O=C(Nc1ccc(Oc2ccccc2)cc1)C1CCN(S(=O)(=O)c2ccc(Cl)cc2)CC1	inactive
COc1cc([N+](=O)[O-])ccc1NC(=O)CN1CCCC1	inactive
O=C(Cn1c(=O)n(Cc2cccs2)c(=O)c2cccnc21)Nc1ccc(F)cc1	inactive
Cc1cccn2c(=O)c(C=O)c(Nc3ccc(S(N)(=O)=O)cc3)nc12	inactive
CN(C)CCCN(C(=O)c1ccc(S(=O)(=O)N2CCCCCC2)cc1)c1nc2ccc(Br)cc2s1	inactive
Cc1ccc(-c2nc(COC(=O)c3c(C)noc3C)cs2)cc1	9.53 µM (active)
COc1cccc(C(=O)n2ccc(-c3cccs3)n2)c1	3.38 µM (active)
Cc1ccc(-c2cc(N)on2)cc1	16.9 µM (active)
CCCc1cc(C(=O)Nc2ccc(Cl)cn2)cs1	0.478 µM (active)
Cc1ccc(-c2nnc(Nc3cccc(Br)c3)c3ccccc23)cc1S(=O)(=O)NCC1CCCO1 (centres undefined)	inactive
COc1ccc(CNC(=O)c2ccc(NC(=O)N3CC4CCCN4c4ccccc43)cc2)cc1 (centres undefined)	inactive
CN1CCN(S(=O)(=O)c2cccc(C(=O)Nc3sccc3C#N)c2)CC1	inactive
COc1ccccc1CNC(=O)C(=O)NCC(c1ccco1)S(=O)(=O)c1ccc(F)cc1 (centres undefined)	inactive
CSc1ccc(NC(=O)Cn2nnnc2-c2ccccc2F)cc1	inactive

Compound	Potency
Nc1ncc(-c2cc3ccccc3oc2=O)s1	6.01 µM (active)
CC(C)(c1ccccc1)c1ccc(OCCN2CCCC2)cc1	inactive
CCCC(=O)N(CCN1CCOCC1)c1nc2ccc(OCC)cc2s1	inactive
Cc1nn(CC(=O)Nc2ccc3c(c2)OCO3)c(C)c1[N+](=O)[O-]	inactive
Fc1cccc(Cl)c1CSc1ccc(-c2ccco2)nn1	13.5 µM (active)
CCc1cc2c(=O)c(-c3ccon3)c(N)oc2cc1OC	2.39 µM (active)
COc1ccc(OC)c(-c2noc(N3CCN(c4cc(Cl)ccc4C)CC3)n2)c1	inactive
Cc1ccc(S(=O)(=O)c2nnn3c2nc(N2CCN(c4ccccc4F)CC2)c2cc(Cl)ccc23)cc1C	inactive
COc1ccc(NS(=O)(=O)c2cccc(C(=O)NCCc3ccc(S(N)(=O)=O)cc3)c2)cc1	inactive
Cc1ccc(Nc2nc(C)cc(C)c2C(N)=O)cc1	inactive
COc1ccc(-n2c(=O)c3ccccc3n(Cc3ccccc3Cl)c2=O)cc1	inactive
O=C(CC(=O)N/N=C\c1cccc(Cl)c1Cl)NCc1ccccc1	inactive
Cn1c(=O)oc2cc(S(=O)(=O)CCC(=O)NCCc3ccc(Cl)cc3)ccc21	inactive
Cc1csc(NC(=O)CSc2nc(=O)cc(N)n2-c2ccc(F)cc2)n1	inactive
CC1CCCN(S(=O)(=O)c2ccc3[nH]c(=O)cc(C(=O)NCCc4ccc(Cl)cc4)c3c2)C1 (centres undefined)	inactive
CCOCCCN(C(=O)Cn1nnc(-c2ccc(OC)c(OC)c2)n1)C(CC)C(=O)NC1CCCC1 (centres undefined)	inactive
CCc1ccc(CN(Cc2ccco2)C(=O)c2ccccc2Cl)cc1	inactive
O=C(c1ccco1)N1CCN(C(=O)c2cc(-c3ccccc3F)no2)CC1	13.5 µM (active)
CCCCn1c(=N)c(S(=O)(=O)c2ccccc2)cc2c(=O)n3cccc(C)c3nc21	inactive
Cc1ccc(Nc2c(-c3ccc(C)cc3)nc3cnccn23)cc1	inactive
C(=N\Nc1ccc2ccccc2n1)/c1ccc2c(c1)OCO2	0.19 µM (active)
CCOC(=O)CCc1c(C)c2ccc(OCc3nn[nH]n3)c(C)c2oc1=O	15.1 µM (active)
CNc1nc2c(C)cccn2c(=O)c1C=Nc1ccc(OC)cc1	12 µM (active)
